Laboratory results as given in the supplement of paper PMC7765376.
Where a name gives a salt, the structure may show the parent alone. In all, about 1,500 compounds were measured (“Excess HSA synergy score (sum over dose matrix of excess over highest single agent)”: median about 43, lowest 2% from about -900 on). Only a selection was taken, and the lowest values are over-represented in it overall.

Tested on: PEO-1
Assay: Excess HSA synergy score (sum over dose matrix of excess over highest single agent) (score (summed % response)); higher = less synergy / more antagonism (negative = synergy)
Settings: 72 h, read-out: viability/apoptosis luminescence (CellTiter-Glo or Caspase3-Glo / not stated per table)
[1] = matrix design: 6x6, 5-fold dilutions (primary screen)
[2] = matrix design: 10x10, 9-step dilutions (confirmatory)

Row | Structure (SMILES) | Excess HSA synergy score [1] | Excess HSA synergy score [2]
1 | O=C(/C=C/c1cccnc1)NCCCCC1CCN(C(=O)c2ccccc2)CC1 [Daporinad] + CC[C@H](NC(=O)[C@H](C)NC)C(=O)N1C[C@@H](O)C[C@H]1Cc1c(-c2[nH]c3cc(F)ccc3c2C[C@@H]2C[C@H](O)CN2C(=O)[C@H](CC)NC(=O)[C@H](C)NC)[nH]c2cc(F)ccc12 [Birinapant] | 312 | 
2 | Nc1ccn([C@@H]2O[C@H](CO)[C@@H](O)[C@@H]2O)c(=O)n1 [Cytarabine] + CC[C@H](NC(=O)[C@H](C)NC)C(=O)N1C[C@@H](O)C[C@H]1Cc1c(-c2[nH]c3cc(F)ccc3c2C[C@@H]2C[C@H](O)CN2C(=O)[C@H](CC)NC(=O)[C@H](C)NC)[nH]c2cc(F)ccc12 [Birinapant] | -388 | -1320
3 | CC(C)(C(=O)NCC(F)(F)C(F)(F)F)C(=O)N[C@@H]1C(=O)Nc2ccccc2-c2ccccc21 + CC[C@H](NC(=O)[C@H](C)NC)C(=O)N1C[C@@H](O)C[C@H]1Cc1c(-c2[nH]c3cc(F)ccc3c2C[C@@H]2C[C@H](O)CN2C(=O)[C@H](CC)NC(=O)[C@H](C)NC)[nH]c2cc(F)ccc12 [Birinapant] | -141 | 
4 | CN1CCN(c2cccc(Nc3nc4c(-c5ccc(S(C)(=O)=O)cc5)cccn4n3)c2)CC1 + CC[C@H](NC(=O)[C@H](C)NC)C(=O)N1C[C@@H](O)C[C@H]1Cc1c(-c2[nH]c3cc(F)ccc3c2C[C@@H]2C[C@H](O)CN2C(=O)[C@H](CC)NC(=O)[C@H](C)NC)[nH]c2cc(F)ccc12 [Birinapant] | -105 | 
5 | Nc1ccccc1NC(=O)c1ccc(CNC(=O)OCc2cccnc2)cc1 [Entinostat] + CC[C@H](NC(=O)[C@H](C)NC)C(=O)N1C[C@@H](O)C[C@H]1Cc1c(-c2[nH]c3cc(F)ccc3c2C[C@@H]2C[C@H](O)CN2C(=O)[C@H](CC)NC(=O)[C@H](C)NC)[nH]c2cc(F)ccc12 [Birinapant] | -296 | 
6 | Nc1ccn([C@@H]2O[C@H](CO)[C@@H](O)[C@H]2O)c(=O)n1 [Cytidine] + CC[C@H](NC(=O)[C@H](C)NC)C(=O)N1C[C@@H](O)C[C@H]1Cc1c(-c2[nH]c3cc(F)ccc3c2C[C@@H]2C[C@H](O)CN2C(=O)[C@H](CC)NC(=O)[C@H](C)NC)[nH]c2cc(F)ccc12 [Birinapant] | 170 | 
7 | Cc1cnc(Nc2ccc(F)cc2Cl)nc1-c1c[nH]c(C(=O)N[C@H](CO)c2cccc(Cl)c2)c1 + CC[C@H](NC(=O)[C@H](C)NC)C(=O)N1C[C@@H](O)C[C@H]1Cc1c(-c2[nH]c3cc(F)ccc3c2C[C@@H]2C[C@H](O)CN2C(=O)[C@H](CC)NC(=O)[C@H](C)NC)[nH]c2cc(F)ccc12 [Birinapant] | 192 | 
8 | Nc1ncn([C@@H]2O[C@H](CO)[C@@H](O)[C@H]2O)c(=O)n1 [5-Azacitidine] + CC[C@H](NC(=O)[C@H](C)NC)C(=O)N1C[C@@H](O)C[C@H]1Cc1c(-c2[nH]c3cc(F)ccc3c2C[C@@H]2C[C@H](O)CN2C(=O)[C@H](CC)NC(=O)[C@H](C)NC)[nH]c2cc(F)ccc12 [Birinapant] | -38.5 | 
9 | Nc1ccn([C@@H]2CO[C@H](CO)O2)c(=O)n1 [Troxacitabine] + CC[C@H](NC(=O)[C@H](C)NC)C(=O)N1C[C@@H](O)C[C@H]1Cc1c(-c2[nH]c3cc(F)ccc3c2C[C@@H]2C[C@H](O)CN2C(=O)[C@H](CC)NC(=O)[C@H](C)NC)[nH]c2cc(F)ccc12 [Birinapant] | 152 | 
10 | Nc1ccn([C@@H]2O[C@H](CO)[C@@H](O)C2(F)F)c(=O)n1 [Gemcitabine] + CC[C@H](NC(=O)[C@H](C)NC)C(=O)N1C[C@@H](O)C[C@H]1Cc1c(-c2[nH]c3cc(F)ccc3c2C[C@@H]2C[C@H](O)CN2C(=O)[C@H](CC)NC(=O)[C@H](C)NC)[nH]c2cc(F)ccc12 [Birinapant] | -59.3 | -1130
11 | Cc1c(-c2cccc3c(CCCOc4cccc5ccccc45)c(C(=O)O)n(Cc4cccnc4)c23)c(COc2ccc(N3CCN([S+](=O)([O-])N(C)C)CC3)cc2)nn1C + CC[C@H](NC(=O)[C@H](C)NC)C(=O)N1C[C@@H](O)C[C@H]1Cc1c(-c2[nH]c3cc(F)ccc3c2C[C@@H]2C[C@H](O)CN2C(=O)[C@H](CC)NC(=O)[C@H](C)NC)[nH]c2cc(F)ccc12 [Birinapant] | 51.7 | 
12 | COc1ccc(-c2cc3c(C)nc(N)nc3n([C@H]3CC[C@H](OCCO)CC3)c2=O)cn1 + CC[C@H](NC(=O)[C@H](C)NC)C(=O)N1C[C@@H](O)C[C@H]1Cc1c(-c2[nH]c3cc(F)ccc3c2C[C@@H]2C[C@H](O)CN2C(=O)[C@H](CC)NC(=O)[C@H](C)NC)[nH]c2cc(F)ccc12 [Birinapant] | -32.5 | 
13 | COc1ccc(-c2coc3cc(O)cc(O)c3c2=O)cc1 [Biochanin A] + CC[C@H](NC(=O)[C@H](C)NC)C(=O)N1C[C@@H](O)C[C@H]1Cc1c(-c2[nH]c3cc(F)ccc3c2C[C@@H]2C[C@H](O)CN2C(=O)[C@H](CC)NC(=O)[C@H](C)NC)[nH]c2cc(F)ccc12 [Birinapant] | 235 | 
14 | O=C(c1ccc(F)c(F)c1Nc1ccc(I)cc1F)N1CC(O)([C@@H]2CCCCN2)C1 [Cobimetinib] + CC[C@H](NC(=O)[C@H](C)NC)C(=O)N1C[C@@H](O)C[C@H]1Cc1c(-c2[nH]c3cc(F)ccc3c2C[C@@H]2C[C@H](O)CN2C(=O)[C@H](CC)NC(=O)[C@H](C)NC)[nH]c2cc(F)ccc12 [Birinapant] | 148 | 
15 | CC(=O)NCC(=O)N1[C@@H]2CC[C@H]1c1ccc(Nc3ncc(C(F)(F)F)c(NC4CCC4)n3)cc12 + CC[C@H](NC(=O)[C@H](C)NC)C(=O)N1C[C@@H](O)C[C@H]1Cc1c(-c2[nH]c3cc(F)ccc3c2C[C@@H]2C[C@H](O)CN2C(=O)[C@H](CC)NC(=O)[C@H](C)NC)[nH]c2cc(F)ccc12 [Birinapant] | -154 | 
16 | Cn1cc(-c2ccc3nnc(C(F)(F)c4ccc5ncccc5c4)n3n2)cn1 + CC[C@H](NC(=O)[C@H](C)NC)C(=O)N1C[C@@H](O)C[C@H]1Cc1c(-c2[nH]c3cc(F)ccc3c2C[C@@H]2C[C@H](O)CN2C(=O)[C@H](CC)NC(=O)[C@H](C)NC)[nH]c2cc(F)ccc12 [Birinapant] | 40.5 | 
17 | Cc1ccc(C(=O)Nc2cccc(C(F)(F)F)c2)cc1Nc1nc(-c2cccnc2)nc2c1cnn2C + CC[C@H](NC(=O)[C@H](C)NC)C(=O)N1C[C@@H](O)C[C@H]1Cc1c(-c2[nH]c3cc(F)ccc3c2C[C@@H]2C[C@H](O)CN2C(=O)[C@H](CC)NC(=O)[C@H](C)NC)[nH]c2cc(F)ccc12 [Birinapant] | -71.3 | 
18 | CCCCN1CCC(CNC(=O)c2c3n(c4ccccc24)CCCO3)CC1 [Piboserod hydrochloride] + CC[C@H](NC(=O)[C@H](C)NC)C(=O)N1C[C@@H](O)C[C@H]1Cc1c(-c2[nH]c3cc(F)ccc3c2C[C@@H]2C[C@H](O)CN2C(=O)[C@H](CC)NC(=O)[C@H](C)NC)[nH]c2cc(F)ccc12 [Birinapant] | -0.918 | 
19 | CCCCCCCCc1ccc(CCC(N)(CO)CO)cc1 [Fingolimod hydrochloride] + CC[C@H](NC(=O)[C@H](C)NC)C(=O)N1C[C@@H](O)C[C@H]1Cc1c(-c2[nH]c3cc(F)ccc3c2C[C@@H]2C[C@H](O)CN2C(=O)[C@H](CC)NC(=O)[C@H](C)NC)[nH]c2cc(F)ccc12 [Birinapant] | -38.3 | 
20 | CC(C)N(CC[C@H](c1ccccc1)c1cc(CO)ccc1O)C(C)C + CC[C@H](NC(=O)[C@H](C)NC)C(=O)N1C[C@@H](O)C[C@H]1Cc1c(-c2[nH]c3cc(F)ccc3c2C[C@@H]2C[C@H](O)CN2C(=O)[C@H](CC)NC(=O)[C@H](C)NC)[nH]c2cc(F)ccc12 [Birinapant] | 309 | 
21 | C/C=C/C[C@@H](C)C(=O)[C@H]1C(=O)N[C@@H](C(C)C)C(=O)N(C)CC(=O)N(C)[C@@H](CC(C)C)C(=O)N[C@@H](C(C)C)C(=O)N(C)[C@@H](CC(C)C)C(=O)N[C@@H](C)C(=O)N[C@H](C)C(=O)N(C)[C@@H](CC(C)C)C(=O)N(C)[C@@H](CC(C)C)C(=O)N(C)[C@@H](C(C)C)C(=O)N1C [Valspodar] + CC[C@H](NC(=O)[C@H](C)NC)C(=O)N1C[C@@H](O)C[C@H]1Cc1c(-c2[nH]c3cc(F)ccc3c2C[C@@H]2C[C@H](O)CN2C(=O)[C@H](CC)NC(=O)[C@H](C)NC)[nH]c2cc(F)ccc12 [Birinapant] | 173 | 
22 | Cc1ccc(NC(=O)c2ccc(CN3CCN(C)CC3)cc2)cc1Nc1nccc(-c2cccnc2)n1 [Imatinib] + CC[C@H](NC(=O)[C@H](C)NC)C(=O)N1C[C@@H](O)C[C@H]1Cc1c(-c2[nH]c3cc(F)ccc3c2C[C@@H]2C[C@H](O)CN2C(=O)[C@H](CC)NC(=O)[C@H](C)NC)[nH]c2cc(F)ccc12 [Birinapant] | -103 | 
23 | Nc1ccccc1NC(=O)c1ccc(CNc2nccc(-c3cccnc3)n2)cc1 [Mocetinostat] + CC[C@H](NC(=O)[C@H](C)NC)C(=O)N1C[C@@H](O)C[C@H]1Cc1c(-c2[nH]c3cc(F)ccc3c2C[C@@H]2C[C@H](O)CN2C(=O)[C@H](CC)NC(=O)[C@H](C)NC)[nH]c2cc(F)ccc12 [Birinapant] | -263 | -1360
24 | Nc1ccn([C@@H]2CS[C@H](CO)O2)c(=O)n1 [Lamivudine] + CC[C@H](NC(=O)[C@H](C)NC)C(=O)N1C[C@@H](O)C[C@H]1Cc1c(-c2[nH]c3cc(F)ccc3c2C[C@@H]2C[C@H](O)CN2C(=O)[C@H](CC)NC(=O)[C@H](C)NC)[nH]c2cc(F)ccc12 [Birinapant] | 228 | 
25 | N#CC(c1ccnc(NCCc2cccnc2)n1)c1nc2ccccc2s1 (stereo not drawn) [JNK Inhibitor V] + CC[C@H](NC(=O)[C@H](C)NC)C(=O)N1C[C@@H](O)C[C@H]1Cc1c(-c2[nH]c3cc(F)ccc3c2C[C@@H]2C[C@H](O)CN2C(=O)[C@H](CC)NC(=O)[C@H](C)NC)[nH]c2cc(F)ccc12 [Birinapant] | -67.5 | 
